Results from the supplement of paper PMC9948646.

System: gramicidin D channels in DC22:1PC lipid vesicles (bilayer-modifying potency)
Experiment: initial Tl+ fluorescence quench rate relative to no-drug control (NormRate, gramicidin monomer-dimer shift) (ratio (fold of control)); higher = stronger bilayer-modifying effect (equilibrium shifted toward conducting dimers), active = 1.5 or more
Details: 10 µM; lipid concentration 50 µM; temperature: 25 °C
Method: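 Stopped-flow fluorescence quench assay: ANTS-loaded DC22:1PC large unilamellar vesicles doped with gramicidin D (1:2000), 50 µM lipid, equilibrated 10 min with 10 µM drug (0.1% DMSO), mixed with Tl+ quench buffer at 25°C. Initial quench rate (Tl+ influx) was fitted with a modified stretched exponential and normalised to the no-drug control rate (NormRate); duplicates from two independent LUV preparations (triplicates for 7 drugs).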

Structure (SMILES) | initial Tl+ fluorescence quench rate
COc1ccc(C2=NN(C3CCCCCC3)C(=O)[C@@H]3CC=CC[C@H]23)cc1OCCCCOc1ccc(-c2nn[nH]n2)cc1 | 8.03 (active)
C[C@H](c1ccc2c(c1)CCCC2)N(C)c1ncc2c(N)nc(N)nc2n1 | 2.15 (active)
CCc1c(C)nc(-n2nc(C)cc2NC(=O)c2ccccc2SC)[nH]c1=O | 1.2 (inactive)
Cc1ccc(NC(=O)c2cc(S(=O)(=O)NC(C)(C)C)ccc2C)nc1 | 1.21 (inactive)
O=C(Nc1nc(-c2ccccn2)cs1)[C@H]1C[C@@H]1c1ccccc1F | 1.41 (inactive)
O=C(N[C@H](Cc1ccccc1)C(=O)Nc1ccccc1N1CCOCC1)c1cccs1 | 1.21 (inactive)
CC1(C)Cc2c(c(N3CCOCC3)nc3snc(Br)c23)CO1 | 1.26 (inactive)
COc1cc(Br)cc2cc(C(=O)Nc3cccc(C(F)(F)F)c3)c(=O)oc12 | 1.05 (inactive)
O=[N+]([O-])c1cn2c(n1)OC[C@@H](OCc1ccc(OC(F)(F)F)cc1)C2 | 1.38 (inactive)
CCCCOC(=O)Nc1cc2nc(C3CCCCC3)[nH]c2cc1N1CCCC1 | 1.33 (inactive)
c1ccc(Oc2ccc(-c3cc(N4CCNCC4)[nH]n3)cc2)cc1 | 1.44 (inactive)
